High-throughput results: PubChem BioAssay, National Center for Advancing Translational Sciences (NCATS)
Most compounds without a hit are left out; they make up all but 21% or so of the library.
HCMV inh = human cytomegalovirus inhibition; activity change, negative = inhibition, % at 57.5 µM; HFF cells, HCMV-luciferase reporter, 72 h; hits give low values; hit rate 4.5% among 410,000; AID 1259415; in the data active = activity change below about -60%; inconclusive = no clear call, values can overlap the other calls; inactive = above about -39%
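Cell-based, HFFs, 1000 cells/well, 16 h 37C; cpds in DMSO + HCMV-luc, MOI 1 PFU/cell; 72 h 37C; OneGlo luminescence after 5 min RT; norm. to buffer vs Salinomycin 10uM.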
Pf growth 96h = inhibits malaria parasite growth, 96 h. P. falciparum luciferase reporter growth, 96 h. Potency, µM (series often up to 28.7 µM), usual class: inhibitors. hit rate 6.9% among 320,000
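Cell-based qHTS: luciferase-tagged P. falciparum in erythrocytes (2% hematocrit, 0.05% parasitemia final) incubated with compounds for 96 hours, 37 C, 5% CO2; luciferase detection reagent then added and luminescence measured.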
HCV inhibitor = inhibitors of hepatitis C virus infection; Huh7.5.1 HCVcc-Cre infection, luciferase reporter, 44 h; Potency, µM (series often up to 41.8 µM), actives largely listed as inhibitors; hit rate 3.4% among 340,000; AID 651820
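Infectious HCVcc-Cre (~0.5 moi) was added to cells just after compound, with cells seeded 4 h earlier at 1,000 per well. Luciferase activity after 44 h culture reported infection; substrate was incubated 15 min at room temperature before reading.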
CHX counter = counter-screen for Shiga toxin inhibitors: cycloheximide protein synthesis inhibition; max response, %; hit rate 12% among 300,000; AID 2314; cell reporter, cycloheximide protein synthesis inhibition counterscreen; in the data active = max response mostly above about 13%, no sharp cut-off; inactive = mostly below about 14%; also: read at 38.3 µM for the half of the compounds with a filed dose
Shiga inhibitor = inhibitors of Shiga toxin in Vero cells | Vero cells, Shiga toxin protein synthesis inhibition reporter | inhibition, % at 38.7 µM | hit rate 9.2% among 290,000 | AID 2315; in the data active = inhibition mostly above about 28%, no sharp cut-off; inactive = mostly below about 43%
Pf growth 48h = P. falciparum growth inhibition at 48 hours (one generation). P. falciparum luciferase growth in erythrocytes, 48 h. Potency, µM (series often up to 28.7 µM), usual class: inhibitors. hit rate 5.9% among 310,000
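Firefly luciferase activity from engineered P. falciparum reports growth; inhibitors lower the luminescent signal. Cultures contained 2% hematocrit erythrocytes at 0.1% final parasitemia.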
Hits are given with their value; i = inactive; ? = inconclusive; nt = no result shown; [ ] = another dose, or the depositor's remark. Unless noted, calls follow the shape of the dose curve; as a rule, active = well fitted inhibition curve with a large enough effect; inconclusive = small, poorly fitted or top-dose-only effect, or another doubt; inactive = no such curve, though single readings can be large or run the other way.

SMILES | HCMV inh | Pf growth 96h | HCV inhibitor | CHX counter | Shiga inhibitor | Pf growth 48h
O=C(O)Cn1cc(/C=C2/SC(=O)N(CC(=O)N3CCCCCC3)C2=O)c2ccccc21 | i | ? | i | i | i | i
Cn1ccnc1SCc1cn2ccccc2n1 | i | i | i | 30 | 82 | i
Cc1cccc(OCC(=O)Nc2ccccc2C(F)(F)F)c1 | ? | i | i | i | 81 | i
c1cc(Nc2ncnc3sc4c(c23)CCC4)ccn1 | -63.3 | i | i | i | i | 1.65µM
Cc1nn(C)c(C)c1/C=C(/C(=O)C(C)(C)C)n1cncn1 | -98 | i | i | i | i | i
Cc1ccc(C=C2C(=O)c3ccccc3C2=O)o1 | i | ? | i | 37 | i | ?
Cc1cccc(CC(=O)Nc2ccc3nc(N4CCC(C)CC4)cc(C)c3c2)c1 | i | nt | nt | nt | nt | nt
O=C(NCCc1cn2ccccc2n1)c1ccccc1F | i | i | i | i | i | i
O=C1NCC(O)=C1C=Nc1ccccc1O | i | ? | i | i | i | 10µM
Cc1nc2c(C)cccn2c(=O)c1NC(=O)c1cccc2ccccc12 | i | i | i | nt | nt | i
O=c1[nH]c(=O)n(Cc2ccco2)c2c1C(C(F)(F)F)(C(F)(F)F)N=C(CCc1ccccc1)N2 | i | 2.3µM | ? | i | i | ?
O=[N+]([O-])c1cccc(NC(=S)Nc2nc(-c3ccccc3Cl)cs2)c1 | nt | i | 8.91µM | 32.8 | 74.7 | ?
O=C(O)c1ccc(N/N=C2/CCSc3ccc(F)cc32)cc1 | i | i | i | 38 | i | i
CCCCN1CCCCC1(C)C(=O)NCc1cccc(OC)c1 (stereo not drawn) | i | nt | nt | nt | nt | nt
Cc1cc(C(=O)N(Cc2nnc(-c3ccc(Cl)cc3)o2)C(C)C)c2ccccc2n1 | i | 10µM | i | nt | nt | 12µM
Cc1cc(C)cc(COc2ccc3c(C)c(CC(=O)O)c(=O)oc3c2C)c1 | i | i | i | i | i | nt
COc1ccc2nc(NC(=O)c3nc(S(=O)(=O)Cc4ccc(C)cc4)ncc3Cl)sc2c1 | -99.6 | nt | nt | nt | nt | nt
CCC(C(=O)O/N=C(\N)c1ccc(Cl)cc1)c1ccccc1 (stereo not drawn) | i | ? | i | i | i | nt
COc1ccccc1OCc1nc(-c2cccc(C)c2)no1 | i | nt | nt | nt | nt | nt
CCNC(=O)N(CCOC)CC1CCCN(C2Cc3ccccc3C2)C1 (stereo not drawn) | i | ? | i | i | nt | i
CC(C)=NOc1nc(N2CCOCC2)nc(N2CCOCC2)n1 | i | i | i | i | i | i
COc1ccc(/C=C2/Sc3ccc(C(=O)N4CCOCC4)cc3NC2=O)cc1OC | -68.8 | 14.7µM | i | i | i | ?
COc1ccc(-c2noc(C3CC(=O)N(c4ccc(C)c(F)c4)C3)n2)c(OC)c1 (stereo not drawn) | i | nt | nt | nt | nt | nt
COc1cccc(Nc2ccc(C(=O)O)cc2[N+](=O)[O-])c1 | i | i | i | i | i | i
O=C1OC(N2C(=O)CC[C@H]2C(=O)Nc2ccc(Br)cc2F)c2ccccc21 (stereo partly drawn) | i | i | i | i | i | i
SMILES | HCMV inh | Pf growth 96h | HCV inhibitor | CHX counter | Shiga inhibitor | Pf growth 48h
C=CCNc1ncnc2c1[nH]c1ccccc12 | i | ? | 11.2µM | 10.2 | i | 13.1µM
Cn1cc([N+](=O)[O-])c(C(=O)NC2CCCCCCC2)n1 | i | i | nt | i | i | i
Cc1ccc(CNC(=O)c2c[nH]n3c(=O)c(Cc4ccc(Cl)cc4)c(C)nc23)cc1 | i | nt | nt | nt | nt | nt
O=c1[nH]c(C2CCCN(S(=O)(=O)c3ccccc3F)C2)nc2c1nnn2Cc1ccccc1Cl (stereo not drawn) | i | 11.7µM | i | i | i | ?
CN(C(=O)c1cccc(N2C(=O)C3CC=CCC3C2=O)c1)C1CCCCC1 (stereo not drawn) | i | 10µM | i | i | i | ?
CCOC(=O)c1ccc2c(c1)[C@@H]1C=CC[C@@H]1[C@H](c1cccc(OC)c1OC)N2 | i | nt | nt | nt | nt | nt
COc1ccccc1/C=C/C(=O)Nc1cccc(S(=O)(=O)NC2=NCCCCC2)c1 | i | ? | ? | i | i | ?
CC(=O)N1CCN(S(=O)(=O)c2cccc(C(=O)Nc3nc4c(s3)CCCC4)c2)CC1 | i | ? | ? | i | i | nt
O=C1[C@H]2[C@@H](c3ccc(F)cc3)N3C(=O)N(c4cccc(F)c4)C(=O)[C@@]3(Cc3ccccc3)[C@H]2C(=O)N1C1CCCCC1 | i | ? | i | nt | nt | ?
CN(Cc1ccccc1)C(=O)CCCn1c(=O)[nH]c2cc(Cl)ccc2c1=O | i | 15µM | i | i | i | nt
COc1ccc(OCCN2C(=O)c3ccccc3C2=O)cc1 | i | i | i | 28.6 | 90.3 | i
CC1CCN(S(=O)(=O)c2ccc3c(c2)N(CC(=O)NCCN(C)C)C(=O)CO3)CC1 | i | nt | nt | nt | nt | nt
Cc1ccc(C(=O)N2CCN(c3ccc(C(F)(F)F)cn3)CC2)o1 | i | nt | i | nt | nt | nt
CC(C)C(=O)Nc1nnc(SCc2cccc(F)c2)s1 | i | i | i | 14 | 49 | i
COc1cccc(C(O)c2cnc(C(C)C)n2C)c1 (stereo not drawn) | i | i | i | i | i | i
COc1ccc(C(=O)NC2=Nc3ccccc3N=C(C)C2c2ccccc2)cc1 (stereo not drawn) | i | ? | ? | 44 | 190 | ?
COc1cc2ccccc2ccc1=NO | -68 | nt | ? | nt | nt | nt
CC1CCN(c2oc(-c3cccc4ccccc34)nc2C#N)CC1 | i | i | i | i | i | i
Fc1ccccc1/C=N/Nc1ccc(Cl)nn1 | i | i | i | i | 37.7 | nt
COc1ccc(C(=O)OCC(=O)NCc2ccccc2)c(OC)c1OC | i | i | i | i | i | i
CCOC(=O)c1cc(CC)sc1NC(=O)C(c1ccccc1)c1ccccc1 | i | 8.3µM | i | i | i | ?
CCCN1C(=O)/C(=C/c2ccc(N3CCOCC3)cc2)NC1=S | i | ? | i | i | i | i
O=C(NCC1CCCO1)c1ccc2c(=O)n(-c3ccccc3)c(=S)[nH]c2c1 (stereo not drawn) | i | i | i | i | i | i
COc1cccc(C(=O)Nc2ccc(NC(C)=O)cn2)c1 | i | nt | i | 31 | 65 | i
CC(C)(C)C(=O)c1cn(CC(=O)O)c2ccccc12 | i | i | 10µM | i | i | i
SMILES | HCMV inh | Pf growth 96h | HCV inhibitor | CHX counter | Shiga inhibitor | Pf growth 48h
O=C(CN1CCN(S(=O)(=O)N2CCCCC2)CC1)Nc1cc(Cl)ccc1Cl | i | i | i | i | i | i
COCCNC(=O)C(c1ccc(Cl)cc1)N(CCOC)C(=O)CCC(=O)Nc1ccccn1 (stereo not drawn) | i | i | i | i | i | i
O=C(NCc1cccs1)c1cc(-c2cccc(Cl)c2)on1 | i | i | i | 25.6 | 43.6 | i
COc1ccc(-c2cnn3c(C)cc(C)nc23)cc1OC | i | nt | nt | nt | nt | nt
CCN1CCN(C(=O)/C=C/c2ccc(C(C)C)cc2)CC1 | i | nt | i | nt | nt | nt
CC(=O)NCCC(=O)Nc1sc2c(c1-c1nc3ccccc3[nH]1)CCCC2 | i | ? | 11.2µM | i | i | ?
